SMILES strings stand for the structures. Out of some 6,700 compounds screened, about 20 (0.3%) were called active. What follows is part of a selection rich in actives, with near analogues and random picks from the rest. A number with no mark means an inactive call.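 The calls were made as follows: active = mean percent activation in the counterscreen above 29.09%; inactive = the rest.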

For the assay, the target named is Glucose-dependent insulinotropic receptor (Homo sapiens) (UniProt Q8TDV5). Description: GPR119 activators in beta-arrestin cells, counter-screen for GPR151 activator project, cell-based, PathHunter beta-arrestin, luminescence, triplicate (AID 1508611).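 Also: counterscreen on off-target GPR119 to flag nonselective hits from the GPR151 activator screen.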 The conditions noted are these: 90 min, at 11.2 µM, hits give high values, 0 = compound-well median, 100 = enzyme-acceptor control.
Glucose-dependent insulinotropic receptor (Homo sapiens), sequence (Q8TDV5 whole entry, looked up): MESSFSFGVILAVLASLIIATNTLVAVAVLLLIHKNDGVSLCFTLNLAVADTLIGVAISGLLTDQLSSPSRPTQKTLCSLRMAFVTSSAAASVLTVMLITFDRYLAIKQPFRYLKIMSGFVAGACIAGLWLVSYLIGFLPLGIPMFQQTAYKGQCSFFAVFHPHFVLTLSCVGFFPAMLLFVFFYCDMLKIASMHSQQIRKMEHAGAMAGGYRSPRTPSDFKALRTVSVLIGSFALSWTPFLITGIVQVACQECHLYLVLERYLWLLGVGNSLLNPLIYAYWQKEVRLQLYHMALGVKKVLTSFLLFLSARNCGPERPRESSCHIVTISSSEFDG
On to `CC(C)CNc1nc2c(c(=O)[nH]c(=O)n2C)n1CC(C)O` (stereo not given), for which the activation is 5.13%.
The figure for `CC(=O)c1cccc(-c2nc(Nc3ccc(Oc4ccccc4)cc3)c3ncn(-c4ccsc4)c3n2)c1` is 1.29%; for `CC(C)(C)OC(=O)N1CCC[C@H](Cn2cc(C(=O)O)nn2)C1` it is 2%; for `CCCCOC(=O)C1=C(C)NC2=C(C(=O)CCC2)C1c1cccc([N+](=O)[O-])c1` (stereo not given) it is -13.7%.
The figure for `CCCCOc1ccccc1CNCC` is 0.16%.
Next, `CCc1ccc(NS(=O)(=O)c2ccc(Cl)cc2)cc1`: 1.55%.
With `Cc1cnc(Nc2ccc(N3CCOCC3)cc2)nc1NCc1cccc(C(F)(F)F)c1`, the activation was 15.3%.
The figure for `NC(=S)N/N=C/c1ccc([N+](=O)[O-])cc1` is 6.78%; for `CCCOC1(C(F)(F)F)NC(=O)N(c2ccc(C(C)C)cc2)C1=O` (stereo not given) it is -7.99%; for `CC(=O)Oc1cccc(N2C(=O)C3C4c5ccccc5C(C)(c5ccccc54)C3C2=O)c1` (stereo not given) it is -7.48%.
The figure for `CCOC(=O)c1cccc(NC(=O)/C=C/c2ccccc2)c1` is 2.43%; for `CC1=C(C(=O)Nc2cccc(F)c2)C(c2ccccn2)C2=C(CCCC2=O)N1` (stereo not given) it is 0.3%.
Next, `Cc1ccc(S(=O)(=O)Cn2nnnc2CN2CCN(c3ccccc3F)CC2)cc1`: 8.39%; `COc1cc(C(C)=Nc2c(C)n(C)n(-c3ccccc3)c2=O)cc(O)c1OC`: 3.69%.
Take `CC(C)(C)C1(O)CCN2C[C@H]3c4ccccc4CCc4cccc(c43)[C@@H]2C1` (stereo not given in full): the activation was 2.66%.
Next, `COc1ccc(OC)c(NC(=O)CN(c2cccc(C)c2C)S(C)(=O)=O)c1`: -9.68%; `CCOC(=O)C1=CN(C)C=C(C(=O)OCC)C1c1ccc(OC)cc1`: 7.33%.
The figure for `O=C(CCn1cnc2c(cnn2-c2ccc(F)cc2)c1=O)NCCC1=CCCCC1` is 1.14%; for `CC(C)n1c(=O)[nH]c2c(C(N)=O)nc(-c3ccc(-c4ccccc4)cc3)nc21` it is 8.53%.
On to `CSc1nc(N)nc2nc[nH]c12`, for which the activation is -1.61%.
Next, `CCN(CC)c1nc(Nc2cc(OC)c(OC)c(OC)c2)nc(N2CCOCC2)n1`: -4.38%; `O=C1CCC(CCNCCOc2ccccc2)N1CCc1ccccc1` (stereo not given): 12.1%.
Take `CCOc1cc(C2C3=C(CCCC3=O)NC3=C2C(=O)CCC3)cc(Br)c1OCC`: the activation was 8.25%.
As for `COc1ccc(OC)c(/C=N/n2nnnc2N)c1`, the activation was -3.22%.
Next, `COc1cc(Nc2ccnc(Nc3ccc(N4CCOCC4)cc3)n2)cc(OC)c1OC`: 31.6% (active); `COC(=O)[C@@H]1CC[C@H](C)[C@@H](c2ccc(C)cc2)N1C(=O)c1ccc(/C=N/O[C@H](C)c2cn([C@@H]3COC[C@H]3O)nn2)cc1`: -5.11%.
On to `CCOC(=O)c1cc2cc(-c3c(C)oc4cc(OC(C)=O)ccc4c3=O)ccc2o1`, for which the activation is -2.06%.
The figure for `CCOc1ccc(NC(=O)N2CCN(CC)CC2)cc1` is 6.5%; for `CO[C@@H]1COC(=O)[C@@H](C)COC(=O)[C@H](C)NC(=O)C/C=C/[C@H]1C` it is 10.4%; for `C=CCNC(=O)C(=O)NCC1OCCCN1S(=O)(=O)c1ccccc1` (stereo not given) it is -6.88%.
Next, `COc1cc(/C=N/N=C2/NC(=O)CS2)ccc1OC(=O)c1ccccc1C`: -7.49%; `Cc1[nH][nH]c(=O)c1C(c1ccc(-c2ccc(F)cc2[N+](=O)[O-])o1)c1c(C)[nH][nH]c1=O`: 9%; `O=S(=O)(c1ccc(F)cc1)N1CCN(CCCc2ccccc2)CC1`: 15.2%.
The figure for `COc1ccc(C2(C)NC(=O)N(CC(=O)Nc3ccc4ccccc4c3)C2=O)cc1` (stereo not given) is 5.1%; for `C=CCSC1=C(C#N)C(c2ccc(Cl)cc2Cl)CC(=O)N1` (stereo not given) it is -2.2%; for `CCOc1ccc(/C=C2N=C(/C=C/c3cccc(Cl)c3Cl)OC\2=O)cc1` it is 0.65%.
Regarding `COc1ccc(C(=O)Nc2sc3c(c2C(N)=O)CCCC3)cc1`, the activation is -10%.
Next, `CCc1ccc(-c2ccc(C3CCC(CC)CC3)cc2)nc1` (stereo not given): -6.15%; `C/C(=N/N1CCN(Cc2ccc(C)cc2C)CC1)c1ccc([N+](=O)[O-])cc1`: -0.84%; `Cn1c(=O)c2c(nc(SCC(=O)O)n2Cc2ccc(F)cc2)n(C)c1=O`: -2.28%.
The figure for `CCOc1ccc(NC(=O)COc2cccc(C)c2C)cc1` is 6%.
Next, `CCOC(=O)c1ccc2nc(NC(=O)CSc3nc4ccccc4[nH]3)sc2c1`: 6.61%.
Turning to `COc1ccccc1C(=O)N/C(=C\c1ccc2c(c1)OCO2)C(N)=O`, the activation was 4.53%.
On to `COC(=O)NNC(=S)Nc1cc(S(=O)(=O)N(C)C)ccc1C`, for which the activation is -12.9%.
The figure for `O=C(Cc1cccs1)Nn1c(-c2cccc([N+](=O)[O-])c2)nc2ccccc2c1=O` is 13.2%; for `O=C(O)/C=C/c1ccccc1Cl` it is -5.81%.
Regarding `CCCOC(=O)C1=C(C)NC(=O)NC1c1ccc(Br)cc1` (stereo not given), the activation was -8.21%.
The figure for `COc1cccc(/C=C2/C(=O)NC(=O)N(c3ccccc3F)C2=O)c1` is 15.2%.
Next, `CN1C(=O)c2ccc(N3C(=O)c4cccc([N+](=O)[O-])c4C3=O)cc2C1=O`: -8.76%.
Next, `COc1cccc(C2SCC(=O)N2c2cccc(C)c2)c1OC` (stereo not given): 13.2%; `COc1ccc(Br)cc1C(=O)NCC1COc2ccccc2O1` (stereo not given): -9.64%; `Cc1ccc(C(C)C)c(OCCCn2ccnc2)c1`: 0.47%.
In the case of `O=C(CSc1ccc(F)cc1)Nc1cccc2ccccc12`, the activation was -0.98%.
Next, `O=C(COc1ccc(Br)cc1CO)NCC(F)(F)F`: 5.45%; `O=C(CC12CC3CC(CC(C3)C1)C2)Nc1ccc2oc(=O)ccc2c1`: -8.76%; `Brc1cnc(NC2CCCCC2)nc1`: 4.03%.
The figure for `CN1CC(=O)N2CCN(C(=O)OCc3ccccc3)C[C@@H]2C1=O` is 1.78%; for `CSc1ncc(C(=O)NCCc2c[nH]c3ccccc23)c(C)n1` it is -0.1%.
Next, `COc1ccc(C2=NN(C(=O)c3cc(OC)c(OC)c(OC)c3)C(c3ccc(Cl)cc3)C2)cc1OC` (stereo not given): 10.6%; `Cc1cc(CN(C)Cc2ccc(OCC(O)CN(C)Cc3ccccc3)cc2)n[nH]1` (stereo not given): -0.59%.
As to `CC(=O)Nc1ccc(NC(=O)c2ccc3nc(Br)sc3c2)cc1`, the activation was -3.64%.
Next, `C[C@H]1Cc2c(COc3ccccc3)nc3c(c2CO1)CN(C(=O)NCc1ccco1)CC3`: 9.06%.
The figure for `O=C(CC1C(=O)NCCN1C(=O)c1ccc([N+](=O)[O-])cc1)Nc1cccc(Cl)c1` (stereo not given) is 8.78%; for `O=[N+]([O-])c1ccc2ncnc(Nc3cccc(C(F)(F)F)c3)c2c1` it is 9%; for `COc1cc([N+](=O)[O-])ccc1NC(=S)NCc1cc(C)n(C)n1` it is -4.23%.
The figure for `COCC(=O)Nc1c(I)c(C(=O)NCC(O)CO)c(I)c(C(=O)N(C)CC(O)CO)c1I` (stereo not given) is -9.51%.
For the molecule `CC(C)C(=O)NC(C)c1nnc2n1CCN(Cc1ccc3cccnc3c1)CC2` (stereo not given), the activation was 6.65%.
Next, `CC(C)CCSc1nc2c(c(=O)n1Cc1ccco1)C1(CCCCC1)Cc1ccccc1-2`: -4.2%; `O=C(NCc1nnc(SCC(=O)N2N=C(c3cccs3)CC2c2ccc(F)cc2)n1Cc1ccccc1)c1cccc(F)c1` (stereo not given): -10.8%; `CCOC(=O)Cc1coc(NC(=O)c2ccc(Cl)cc2)n1`: 16.4%.
The figure for `O=C(Nc1ccc2[nH]ncc2c1)N1CCCNCC1` is 3.8%; for `O=C(CC1C(=O)NCCN1Cc1ccc2ccccc2c1)NCCCn1cccn1` (stereo not given) it is 1.24%.
The figure for `CN(CC(=O)Nc1cccc2c1CCCC2)S(=O)(=O)c1ccc(Cl)cc1` is -16%; for `CCC1C(=O)NCCN1Cc1ccc2c(c1)CN(Cc1c[nH]c3ccccc13)CCO2` (stereo not given) it is -4.8%; for `Cc1ccccc1CC1(CO)CCCN(Cc2ccncc2)C1` (stereo not given) it is -3.82%.
On to `Clc1ccccc1C1C=C(c2ccc(I)cc2)Nc2nnnn21` (stereo not given), for which the activation is -6.17%.
Next, `CN(Cc1nc(-c2ccc3c(c2)OCO3)no1)C1CCCc2ccccc21` (stereo not given): 0.92%; `CC(=O)Nc1nnc(CCOCC(C)OCCc2nnc(NC(C)=O)s2)s1` (stereo not given): 12.3%; `COc1ccc(/C=C(\C#N)C(=O)Nc2cccc(S(=O)(=O)N3CCCCC3)c2)cc1`: -10.3%.
With `COCCN1C(=O)CC(CC(=O)NCc2nc3ccccc3[nH]2)(c2ccccc2C)C1=O` (stereo not given), the activation is 3.87%.
For `CCOc1ccc(N2C(=O)C3C4c5ccccc5C(C(C)O)(c5ccccc54)C3C2=O)cc1` (stereo not given), the activation was -4.77%.
Next, `c1ccc(-c2nc(-c3cccs3)[nH]c2-c2cccs2)cc1`: -1.67%.
Next, `CCOc1ccccc1-c1cc(C(=O)N2CCOCC2)c2ccccc2n1`: -4.4%; `O=C(Nc1ccc(NC(=O)c2cccc3c(Br)cccc23)cc1)c1ccco1`: 16.8%; `COc1ccccc1NC(=O)NCc1nc(-c2ccc(OC)c(OC)c2)no1`: -3.49%.
Next, `CC(C)C(=O)NNS(=O)(=O)c1ccc([N+](=O)[O-])cc1`: 0.04%; `O=C(Cn1c(=S)nc2ccccn21)N1CCc2ccccc2C1`: 4.38%; `OCCC1CN(Cc2ccc3cc(F)ccc3n2)CCN1C1CCCC1` (stereo not given): 11.7%.
Regarding `Cc1nc2nc(SCc3ccc([N+](=O)[O-])cc3)nn2c(C)c1Cc1c(F)cccc1Cl`, the activation is 15.8%.
The figure for `Cc1ccc(NC(=O)c2cccc(N(C)C)c2)cc1NC(=O)c1ccc(O)cc1` is -0.12%.

These data come from PubChem BioAssay AID1508611 (The Scripps Research Institute Molecular Screening Center, 2020).
